Sm TGR block: qHTS Assay for the Inhibitors of Schistosoma Mansoni Peroxiredoxins | Potency, µM (top dose mostly 114 µM), most hits filed as inhibitors | AID 485364, 2010 | hit rate 3% among 360,000 | Schistosoma mansoni thioredoxin glutathione reductase (TGR), Q962Y6 | purified TGR, DTNB reduction, TNB absorbance 405 nm; note: nearly all actives have a fitted effect of over 60% in size
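Kinetic colorimetric format: TGR-catalysed, NADPH-driven DTNB reduction monitored via TNB absorbance. Enzyme dispensed at 20 nM; compound exposure 15 min at room temperature before reaction start.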
FBPA Giardia inh: qHTS Assay for Inhibitors of Fructose-1,6-bisphosphate Aldolase from Giardia Lamblia. purified Giardia FBPA. hit rate 0.71% among 290,000. AID 2451, 2010. Potency, µM (doses to about 59.6 µM), usual class: inhibitors. A8B2U2; note: nearly all actives have a fitted effect of over 55% in size
Target sequence (A8B2U2 whole entry, looked up): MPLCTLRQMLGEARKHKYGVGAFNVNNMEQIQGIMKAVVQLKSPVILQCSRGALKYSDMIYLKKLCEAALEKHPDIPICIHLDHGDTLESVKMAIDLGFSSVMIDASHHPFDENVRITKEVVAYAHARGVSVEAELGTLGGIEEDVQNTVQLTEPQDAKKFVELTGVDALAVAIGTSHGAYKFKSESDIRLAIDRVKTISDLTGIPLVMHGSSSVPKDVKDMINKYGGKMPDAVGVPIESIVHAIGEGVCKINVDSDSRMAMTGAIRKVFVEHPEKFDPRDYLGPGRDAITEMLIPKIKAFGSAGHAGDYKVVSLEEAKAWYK
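40 nM FBPA preincubated 10 min at RT with compound (up to 57.5 uM final), then substrate plus GAPDH/TPI/NAD/arsenate coupling and diaphorase/resazurin added. Fluorescence read after 20 min at RT, 525/598 nm.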
RE007 growth inh: qHTS Assay for Inhibitors of the HIV-1 protein Vpr; Potency, µM (series often up to 92.2 µM), usual class: inhibitors; S. pombe RE007 Vpr strain, BacTiter-Glo ATP luminescence, 24 h; AID 651644, 2012; hit rate 0.21% among 360,000; active = well fitted falling curve with a large enough effect; inconclusive = small, poorly fitted or top-dose-only effect; inactive = no such curve, though single readings can be large or run the other way; note: nearly all actives have a fitted effect of over 50% in size
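Fission yeast strain RE007, carrying one chromosomally integrated HIV-1 vpr copy, was seeded at OD 0.01 in PMG+AL medium with 23 nL pinned compound. After 24 h at 30 °C and 99% humidity, viability was read by BacTiter-Glo luminescence.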
AmpC inh detg: qHTS Inhibitors of AmpC Beta-Lactamase (assay with detergent); AmpC hydrolysis of nitrocefin, absorbance 480 nm, 0.01% Triton; Potency, µM (doses to about 114 µM), hits mostly inhibitors; hit rate 0.041% among 370,000; AID 485294, 2010; P00811; note: nearly all actives have a fitted effect of over 25% in size
Target sequence (P00811 whole entry, looked up): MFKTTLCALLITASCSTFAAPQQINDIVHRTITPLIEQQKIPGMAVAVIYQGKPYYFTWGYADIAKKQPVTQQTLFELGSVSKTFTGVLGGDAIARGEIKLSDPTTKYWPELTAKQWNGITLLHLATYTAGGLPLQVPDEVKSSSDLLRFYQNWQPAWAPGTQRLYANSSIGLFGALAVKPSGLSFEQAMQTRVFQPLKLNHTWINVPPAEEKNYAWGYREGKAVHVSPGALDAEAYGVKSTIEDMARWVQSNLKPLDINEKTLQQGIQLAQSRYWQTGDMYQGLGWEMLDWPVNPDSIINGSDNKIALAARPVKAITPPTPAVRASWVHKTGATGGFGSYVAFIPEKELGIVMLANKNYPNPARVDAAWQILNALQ
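20 mM phosphate pH 7.0 + 0.01% (detergent screen) or 0.0001% Triton X-100; 5.3 nM AmpC reagent; cpd preinc 15 min RT; nitrocefin (800 uM stock) to start; A480 q20 s × 4 min; Activity was normalised to no-enzyme and no-compound control wells.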
AmpC no deterg: qHTS Inhibitors of AmpC Beta-Lactamase (assay without detergent). hit rate 0.52% among 330,000. AID 485341, 2010. P00811. AmpC nitrocefin hydrolysis, absorbance 480 nm, 0.0001% Triton. Potency, µM (top dose mostly 57.1 µM), hits mostly inhibitors; note: nearly all actives have a fitted effect of over 20% in size
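AmpC (5.3 nM in the dispensed reagent) in 20 mM phosphate pH 7.0 with 0.01% (detergent screen) or 0.0001% Triton X-100 was preincubated with compounds for 15 min at room temperature. Nitrocefin was then added from an 800 uM solution, and hydrolysis was followed at 480 nm.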
Large screens that a line does not name were inactive. This is a sample that favours compounds with a hit; in the whole collection about 3.4% have one here. Unless noted, calls come from the whole dose curve; as a rule, active = well fitted curve in the direction sought with a large enough effect; inconclusive = small, poorly fitted or top-dose-only effect, or another doubt; inactive = no such curve, though single readings can be large; an effect the other way counts as inactive or inconclusive.

CCOC(=O)c1sc(S(C)=O)c2c1CCc1conc1-2 (centres undefined)	Sm TGR block 1µM, FBPA Giardia inh inconclusive
CCCSc1ccccc1C(=O)N1CCN(C(=O)c2ccco2)CC1	none (no result: FBPA Giardia inh)
COc1ccccc1N1C(=O)C2C(c3ccccc3F)NN(C(=O)c3ccc(C)cc3)C2C1=O (centres undefined)	Sm TGR block 17.8µM
CC(NC(=O)COc1ccccc1)C(=O)N1CCN(c2ccccc2)CC1 (centres undefined)	none (no result: FBPA Giardia inh)
O=C(NC(c1ccccc1)c1ccc2ccccc2n1)C1CCN(Cc2cccc(C(F)(F)F)c2)CC1 (centres undefined)	none (no result: Sm TGR block, FBPA Giardia inh, AmpC inh detg, AmpC no deterg)
COc1ccc(NC(=O)CS(=O)CC(=O)NCc2cccc(C(F)(F)F)c2)cc1 (centres undefined)	none
COc1cccc(NC(=O)C2Cc3ccccc3CN2C(=O)c2ccco2)c1 (centres undefined)	Sm TGR block 35µM
Cc1cc(O)ccc1NC(=S)NC(=O)c1cncc(Br)c1	none
O=c1oc2c3c4c(cc2s1)CCCN4CCC3	Sm TGR block inconclusive, FBPA Giardia inh inconclusive, RE007 growth inh inconclusive
COc1ccc(S(=O)(=O)NCC(c2ccco2)S(=O)(=O)c2cccs2)cc1F (centres undefined)	Sm TGR block 0.1µM (no result: FBPA Giardia inh, RE007 growth inh, AmpC no deterg)
CS/C(=N\S(=O)(=O)c1ccccc1)c1ccccc1	AmpC inh detg inconclusive
CCOC(=O)c1c(-c2ccccc2)csc1N1C(=O)Nc2ccccc2N1O	FBPA Giardia inh inconclusive
O=CN1CCCN(C(=O)CC2C(=O)NCCN2Cc2cccc(Oc3ccccc3)c2)CC1 (centres undefined)	Sm TGR block 13µM (no result: FBPA Giardia inh)
CCOC(=O)N1CCC(c2cc(=O)n3[nH]c(C)c(-c4ccc(F)cc4)c3n2)CC1	AmpC inh detg inconclusive, AmpC no deterg 25µM
COC(=O)C1=C(C)NC(=O)/C1=C\N(C)C	Sm TGR block 25µM
CC(C)CCn1c(=O)c2ccccc2n2c(CCl)nnc12	Sm TGR block 3.2µM
CCOC(Cn1c(SCc2cc(C(C)=O)ccc2OC)nc2ccccc2c1=O)OCC	none
Cc1ccccc1/C=N/N1C(=O)CSC1=S	Sm TGR block 10µM
CC1(C)CC(=O)C2=C(C1)N(c1cccnc1)C(N)=C(C#N)C2c1cccs1 (centres undefined)	Sm TGR block 50.1µM, FBPA Giardia inh inconclusive
COCCn1c(-c2ccc(-c3ccc([N+](=O)[O-])cc3Br)o2)nc2c1c(=O)[nH]c(=O)n2CC(C)C	Sm TGR block 44.7µM
CSCCC(NC(=O)c1cccc([N+](=O)[O-])c1)c1nc2ccccc2[nH]1 (centres undefined)	AmpC no deterg 20µM
O=C(CCS(=O)NCc1ccccc1)NCc1ccccc1 (centres undefined)	Sm TGR block 31.6µM, AmpC inh detg inconclusive (no result: RE007 growth inh)
CC(C)c1ccc(N2C(=O)CC(Sc3ncn[nH]3)C2=O)cc1 (centres undefined)	Sm TGR block 0.562µM, FBPA Giardia inh inconclusive, RE007 growth inh 56.2µM
C=CCn1c(CCC(=O)O)ccc1-c1ccc(OC)cc1	Sm TGR block 45µM
CCOc1ccccc1C(=O)NCC(=O)Nc1ncccc1C	none (no result: FBPA Giardia inh)
O=C(Nc1cccc(-c2ccc(N3CCOCC3)nn2)c1)c1ccccc1	AmpC inh detg inconclusive, AmpC no deterg inconclusive (no result: FBPA Giardia inh)
C[C@]12CC[C@@H]3c4ccc(O[C@@H]5O[C@H](C(=O)O)[C@@H](O)[C@H](O)[C@H]5O)cc4CC[C@H]3[C@@H]1C[C@@H](O)[C@@H]2O	Sm TGR block 40µM
CCOC(=O)/C(=C/c1ccc(N2CCC(c3ccccc3)=N2)cc1)C(C)=O	none
Cc1noc(C)c1CS(=O)(=O)Cc1ccc(Cl)cc1	Sm TGR block inconclusive
COc1ccc(NC(=O)c2c(NCc3cccs3)sc3c2CCCCC3)cc1	Sm TGR block 17.8µM (no result: FBPA Giardia inh, RE007 growth inh, AmpC no deterg)
CC(=O)O[C@@]1(C(C)=O)CCC2C3C=C(Cl)C4=CC(=O)C5CC5[C@@]4(C)C3CC[C@]21C (some centres undefined)	none (no result: Sm TGR block, RE007 growth inh, AmpC inh detg, AmpC no deterg)
NS(=O)(=O)c1ccc(N2N=C(c3ccccc3)CC2c2cccc(F)c2)cc1 (centres undefined)	AmpC inh detg inconclusive
O=C(CNC(=O)c1ccccc1)OC(C(=O)c1ccccc1)c1ccccc1 (centres undefined)	none
Cc1cc(C)c(S(=O)(=O)NCCS(=O)(=O)N2CCN(c3ccccc3)CC2)c(C)c1	none (no result: FBPA Giardia inh, RE007 growth inh, AmpC no deterg)
Cc1nnc(Sc2nc3c(c(=O)[nH]c(=O)n3C)n2CCc2ccccc2)s1	none
O=C(COC(=O)CNC(=O)c1ccccc1F)Nc1cccc(S(=O)(=O)N2CCCCCC2)c1	AmpC inh detg inconclusive
CC1=C(C)/C(=N\OS(=O)(=O)c2ccccc2)C=CC1=O	Sm TGR block 2.5µM, FBPA Giardia inh 4.5µM, RE007 growth inh 7.9µM
NC(=O)c1ccsc1NC(=O)CSc1ccccc1F	none
CCCCn1c(CCC)nc([N+](=O)[O-])c1Sc1ccc(Cl)cn1	Sm TGR block 22.4µM
CCSC(=O)N=Nc1ccc(O)cc1	RE007 growth inh 15.8µM (no result: Sm TGR block, FBPA Giardia inh, AmpC inh detg, AmpC no deterg)
Cc1nc(N/N=C/c2ccccc2)nc(N(C)c2ccccc2)c1[N+](=O)[O-]	none
Cn1cc(Cl)c(C(=O)Nc2cnn(Cc3ccc(F)cc3)c2)n1	AmpC inh detg inconclusive
CCOc1ccc(C(C)=O)cc1N1C(=O)C2C3C=CC(O3)C2C1=O (centres undefined)	Sm TGR block 0.71µM, RE007 growth inh inconclusive
C[C@@H]1CN([C@H](C)CO)C(=O)CCCn2cc(nn2)CO[C@H]1CN(C)C(=O)Nc1ccccc1F	none (no result: Sm TGR block, FBPA Giardia inh, AmpC inh detg, AmpC no deterg)
Cc1ccc2nc(C)cc(N/N=C/c3ccccc3O)c2c1	none
Cc1ccc(CNC(=O)CC(C)S(=O)(=O)c2ccc3c(c2)NC(=O)CS3)o1 (centres undefined)	Sm TGR block 14.1µM
NS(=O)(=O)c1ccc(NC(=O)C2Cc3ccccc3CN2C(=O)c2ccco2)cc1 (centres undefined)	Sm TGR block 45µM
COc1cc(C2CC(c3cccs3)=NN2C(=O)CCl)ccc1OC(F)F (centres undefined)	Sm TGR block 7.9µM
O=C1C(=O)c2ccc(-c3ccccc3)cc2-c2ccccc21	FBPA Giardia inh 0.28µM, RE007 growth inh inconclusive
COc1cccc(-n2nc(C(N)=O)c(O)cc2=O)c1	none
N#C/C(=C/c1ccc(-c2ccc(S(N)(=O)=O)cc2)o1)C(=O)Nc1ccccc1	AmpC no deterg 15.8µM
O=C(CCNC(=O)c1ccc([N+](=O)[O-])cc1)NNC(=O)c1ccncc1	none (no result: FBPA Giardia inh)
CCN(CC)C(=O)C1CCCN(C/C(C)=C/c2ccccc2)C1 (centres undefined)	none
C=CCN1CCc2cccc3c2[C@H]1Cc1ccc(O)c(O)c1-3	Sm TGR block 1.58µM, FBPA Giardia inh inconclusive, RE007 growth inh inconclusive
O=C1c2ccccc2CN1CCSC(=S)N1CCSCC1	none (no result: RE007 growth inh)
COC(=O)c1c(NC(=O)C2CC2)sc2c1CCCC2	AmpC inh detg inconclusive, AmpC no deterg 45µM
Cc1ccc(S(=O)(=O)C(CNS(=O)(=O)c2ccc(F)c(C(F)(F)F)c2)c2ccco2)cc1 (centres undefined)	Sm TGR block 0.32µM (no result: FBPA Giardia inh, RE007 growth inh, AmpC no deterg)

Assay outcomes as filed in PubChem.
